Source: PubChem (National Center for Advancing Translational Sciences (NCATS))
The list is not random: actives were taken first. Their share in the collection is about 3.3%.
PI5P4Ka inh – qHTS for Inhibitors of phosphatidylinositol 5-phosphate 4-kinase (PI5P4K). PI5P4Kalpha enzyme, ADP-Glo luminescence, 60 min; stronger effect = lower value. max response, %. Phosphatidylinositol 5-phosphate 4-kinase type-2 alpha (Homo sapiens), P48426. AID 652105, 2013. actives 1.2% (n = 330,000); active means max response of -50% or lower; inconclusive means between -30% and -50%; inactive means -30% or higher; further: value at the top dose of about 77 µM; on the % scale 0 is the no-effect control and ±100 the full control effect
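Luminescence from ADP-Glo served as readout of PI5P4Kalpha activity in a qHTS format. Reaction: enzyme, substrate, compound, ATP at 5 microM final, 60 min at RT.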
DRD3 agonist – qHTS of D3 Dopamine Receptor Agonist: qHTS; D(3) dopamine receptor (Homo sapiens), P35462; D3R DiscoveRx beta-arrestin cells, luminescence, 90 min; max activation, %; actives 0.58% (n = 410,000); in the data active means max activation above about 30%; further: 0% is about no effect
Target sequence (P35462 whole entry, looked up): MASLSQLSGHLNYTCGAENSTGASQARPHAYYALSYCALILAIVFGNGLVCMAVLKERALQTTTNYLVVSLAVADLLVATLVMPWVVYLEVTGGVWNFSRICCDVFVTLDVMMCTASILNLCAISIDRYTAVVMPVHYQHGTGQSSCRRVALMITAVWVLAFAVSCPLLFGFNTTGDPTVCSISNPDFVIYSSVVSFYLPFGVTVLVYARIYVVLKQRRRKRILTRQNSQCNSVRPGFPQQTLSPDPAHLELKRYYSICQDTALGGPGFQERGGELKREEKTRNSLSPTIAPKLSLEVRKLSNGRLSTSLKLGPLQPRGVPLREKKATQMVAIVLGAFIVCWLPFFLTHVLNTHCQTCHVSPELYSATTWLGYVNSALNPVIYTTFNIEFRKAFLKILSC
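Cells at 1500/well, incubated overnight, then treated with pinned compounds (dopamine as control) for 90 min at 37 degrees C. DiscoveRx reagent added for 30 - 60 minutes at room temperature; luminescence read.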
LDHA inh – qHTS assay for inhibitors of human lactate dehydrogenase. L-lactate dehydrogenase A chain (Homo sapiens), P00338. purified LDHA, NADH/diaphorase-resazurin fluorescence; stronger effect = lower value. activity change, % (values are at about 110 or 230 µM). actives 0.15% (n = 480,000); in the data active means activity change below about -30%; inconclusive means mostly about -25% to -30%;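 further: plate controls were DMSO wells for no effect and wells without enzyme for full effect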
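Remaining NADH was detected by diaphorase (0.133 mg/mL) converting 37 µM resazurin to fluorescent resorufin, read at 0 and 20 minutes. The preceding 5-minute room-temperature reaction used 2 nM LDHA, 0.2 mM sodium pyruvate and 0.06 mM NADH at pH 7.4.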
D3 antag – qHTS of D3 Dopamine Receptor Antagonist: qHTS; AID 652054, 2013; D(3) dopamine receptor (Homo sapiens), P35462; D3R cells, DiscoveRx beta-arrestin luminescence, antagonist mode; stronger effect = lower value; actives 2.5% (n = 360,000); max response, negative = inhibition, %; in the data active means max response below about -50%; inconclusive means no clear call, values can overlap the other calls; further: on the % scale 0 is the no-effect control and ±100 the full control effect
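Cells expressing the human receptor were seeded at 1500 cells/well, incubated overnight at 37 degrees C in 5% CO2, then exposed to library compounds with dopamine controls for 90 minutes at 37 degrees C before luminescent detection.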
PI4K2A block – qHTS for small molecular inhibitors of PI4K2A | Phosphatidylinositol 4-kinase type 2-alpha (Homo sapiens), Q9BTU6 | purified PI4K2A, ADP-Glo luminescence, 1 h; stronger effect = lower value | activity change, negative = inhibition, % at 76.9 µM | actives 0.13% (n = 420,000) | AID 1346378, 2018; in the data active means activity change below about -50%; inconclusive means mostly about -30% to -49%;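 further: -100% = wells without enzyme as full effect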
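In this quantitative HTS, ADP production by PI4K2A was quantified luminescently after 1 h at ambient temperature; 100 microM adenosine served as plate-quality control.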
Numbers without * were called inactive.

`O=C(O)c1cccc(-n2cccc2/C=C2/NC(=O)N(c3ccc(Cl)cc3)C2=O)c1` gave PI5P4Ka inh -98*, DRD3 agonist -5, LDHA inh -20, D3 antag 3 and PI4K2A block inconclusive.
`O=C(c1ccccc1)C1CC1c1ccccc1` (configuration not stated) gave PI5P4Ka inh 13, DRD3 agonist -11, LDHA inh -5, D3 antag -7 and PI4K2A block 0.
Screening CCN(CC(=O)Nc1ccc2c(c1)OCCO2)CC(=O)Nc1ccccc1C(F)(F)F returned PI5P4Ka inh -7, DRD3 agonist -14, LDHA inh -46*, D3 antag inconclusive and PI4K2A block -3.
For Cc1cc(=O)[nH]c(SCc2nc3ccccc3s2)n1 the results were PI5P4Ka inh -28, DRD3 agonist -8, LDHA inh -3, D3 antag 3 and PI4K2A block -1.
For Cc1ccc(Cl)c(OCCCCN(C)Cc2ccccc2)c1 the results were DRD3 agonist -63, LDHA inh -19, D3 antag -90* and PI4K2A block 3.
For Cc1ccc(C(=O)Nc2c(-c3ccc(Cl)cc3)[nH][nH]c2=O)cc1 the results were PI5P4Ka inh 5, DRD3 agonist -11, LDHA inh 5, D3 antag -70* and PI4K2A block inconclusive.
O=C(C1CC(c2ccc(F)cc2)=NO1)N1CCc2ccccc2C1 (configuration not stated) was read as PI5P4Ka inh 0, DRD3 agonist 3, LDHA inh 2, D3 antag -20 and PI4K2A block -4.
`COc1ccc(N(C(C)C(=O)NCc2cccnc2)S(C)(=O)=O)cc1` (configuration not stated) gave LDHA inh -1.
Screening Cc1ccc(S(=O)(=O)c2nc(-c3ccccc3)oc2NCCCN2CCOCC2)cc1 returned PI5P4Ka inh 6, DRD3 agonist -16, LDHA inh -1, D3 antag -76* and PI4K2A block 2.
Screening CCOC(=O)c1c(CN2CCN(C)CC2)n(C)c2cc(Br)c(OC)cc12 returned DRD3 agonist -58, LDHA inh 11, D3 antag inconclusive and PI4K2A block 1.
`CCn1cc(/C=C(/C#N)S(=O)(=O)c2ccccc2)cn1` gave DRD3 agonist 22, LDHA inh -5, D3 antag -20 and PI4K2A block 6.
`COc1ccc(CC(=O)N/N=C\c2cc(Br)c(O)c(Br)c2)cc1` gave PI5P4Ka inh -68*, DRD3 agonist -2, LDHA inh 1, D3 antag 24 and PI4K2A block -2.
Screening O=C(NCc1nc2ccccc2[nH]1)C1=C[C@H](C2CCCCC2)C[C@H](OCc2ccc(CO)cc2)O1 returned PI5P4Ka inh 0, DRD3 agonist 41*, LDHA inh 0, D3 antag 60 and PI4K2A block 7.
Screening COc1cc2c(C#CCCO)c(-c3ccsc3)oc(=O)c2cc1OC returned PI5P4Ka inh -4, DRD3 agonist 13, LDHA inh 1, D3 antag 26 and PI4K2A block -10.
For Cc1ccc2nc(CSc3nnc(NC(=O)COc4ccccc4F)s3)cc(=O)n2c1 the results were DRD3 agonist 58*, LDHA inh -9 and PI4K2A block -4.
`CCCCCCCC#Cc1ccccc1/C=N/S(=O)c1ccc(C)cc1` (configuration not stated) gave PI5P4Ka inh -100*, DRD3 agonist -13, LDHA inh -2, D3 antag 0 and PI4K2A block -5.
Cc1ccc(N=Cc2cc(Br)cc(Cl)c2O)cc1 was read as PI5P4Ka inh -20, DRD3 agonist -28, LDHA inh -1, D3 antag -65* and PI4K2A block -10.
N#CC1=C(N)SC(N)=C(C#N)C1Cc1ccccc1 was read as PI5P4Ka inh -52*, DRD3 agonist 0, LDHA inh 1, D3 antag 24 and PI4K2A block -6.
For CCOC(=O)Cc1csc(SCn2nnc3ccccc3c2=O)n1 the results were PI5P4Ka inh 3, DRD3 agonist -2, LDHA inh -1, D3 antag 12 and PI4K2A block 3.
`O=C(NCc1ccncc1)/C(=N/O)c1ccccc1` gave PI5P4Ka inh 9, DRD3 agonist 9, LDHA inh 0, D3 antag -53* and PI4K2A block 2.
For CCNC(=S)NNC(=O)c1cccn(Cc2ccc(Cl)cc2Cl)c1=O the results were PI5P4Ka inh -1, DRD3 agonist -5, LDHA inh -2, D3 antag -59* and PI4K2A block 0.
Screening COc1ccc(Cl)cc1-c1cc(C(=O)NCC2CCCCC2)[nH]n1 returned PI5P4Ka inh -9, DRD3 agonist -16, LDHA inh -7, D3 antag -58* and PI4K2A block 7.
Screening Cc1cc(/C=N/NC(=O)c2ccncc2)c(C)n1-c1ccccc1 returned PI5P4Ka inh -1, DRD3 agonist -6, LDHA inh 3, D3 antag -29 and PI4K2A block -2.
`O=P(c1ccccc1)(c1ccccc1)c1ccccc1C(Br)Br` gave PI5P4Ka inh 1, DRD3 agonist 3, LDHA inh 3, D3 antag -67* and PI4K2A block -2.
Screening CC1(C)CC(=O)C(C=Nc2ccccc2Sc2ccccc2)=C(O)C1 returned PI5P4Ka inh 12, DRD3 agonist -18, LDHA inh 3, D3 antag -54* and PI4K2A block -6.
CCOc1ccc(/C=C/c2nc(C#N)c(N3CCN(Cc4ccccc4)CC3)o2)cc1 was read as LDHA inh -5.
O=C1c2ccccc2C(=O)N1CCc1ccccc1 was read as PI5P4Ka inh -12, DRD3 agonist -6, LDHA inh 3, D3 antag -9 and PI4K2A block 2.
For COc1ccc(CN(CCC(c2ccccc2)c2ccco2)C(=O)c2ccco2)cc1 (configuration not stated) the results were PI5P4Ka inh inconclusive, DRD3 agonist -11, LDHA inh 1, D3 antag -5 and PI4K2A block -10.
`CCCCCC1CCc2nc(/C=C/c3ccccc3)ccc2C1` (configuration not stated) gave LDHA inh -6.
Screening CC1=C(C(=O)N2CCOCC2)C(c2ccc(F)cc2)C2=C(CCCC2=O)N1 (configuration not stated) returned LDHA inh 0.
Cc1ccc(NC(=O)COC(=O)c2cccc3c2C(=O)c2ccccc2C3=O)c(C)c1 was read as PI5P4Ka inh -2, DRD3 agonist 22, LDHA inh -3, D3 antag 53 and PI4K2A block 3.
Cc1[nH]c2ccccc2c1CN1CCN(c2ccccn2)CC1 was read as PI5P4Ka inh -2, DRD3 agonist -27, LDHA inh -3, D3 antag -67* and PI4K2A block 5.
`O=c1c2cccnc2[nH]c(=S)n1CCCN1CCN(c2ccccc2F)CC1` gave PI5P4Ka inh -6, DRD3 agonist 7, LDHA inh -10, D3 antag -55* and PI4K2A block 5.
CC(C)c1nc(NCCCN(C)C)c(C#N)c2c1CCCC2 was read as LDHA inh 6.
O=C(NC1CC2CCCC(C1)N2Cc1ccccc1)C1CCCCC1 (configuration not stated) was read as PI5P4Ka inh 0, DRD3 agonist -5, LDHA inh -6, D3 antag -65* and PI4K2A block 0.
Screening Clc1ccc(N=Cc2c(Cl)cccc2Cl)cc1Cl returned LDHA inh -18.
